The results in this text go back to PubChem BioAssay (NCI).

Compounds without any hit were thinned out: in the full panel of roughly 83,000, 20% have a hit.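 Single-concentration screen, 48 h exposure, 96-well plates. Endpoint: percent growth. Below 10 = active.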 A number with no mark means an inactive call. Calls of active or inactive are those of the source.

What all share (test): NCI-60 one-dose screen, 48 h (100 = growth as untreated, 0 = no growth, -100 = all killed)
The subject of assay [1] is NCI-H23 lung. To be noted: 10 µM unless noted.
The test system of assay [2] is NCI-H226 lung. To be noted: 10 µM unless noted.
The test system of assay [3] is NCI-H322M lung. The settings on record: 10 µM unless noted.
The test system of assay [4] is HOP-62 NSCLC. To be noted: 10 µM unless noted.
The subject of assay [5] is NCI-H460 lung. To be noted: 10 µM unless noted.
In assay [6] the test system is HOP-92 NSCLC. The settings on record: 10 µM.
Assay [7] concerns NCI-H522 lung. The settings on record: 10 µM unless noted.
For assay [8], the system named is A549/ATCC NSCLC. The settings on record: 10 µM unless noted.
In assay [9] the test system is 786-0 renal. To be noted: 10 µM unless noted.
Assay [10] deals with COLO 205 colon. To be noted: 10 µM unless noted.

As to `N#Cc1cnc2ccc(-c3cnc(N)nc3)cc2c1N1CCc2cc(F)c(Cl)cc21`, the growth was 9.66% (active) in assay [1]; 9.54% (active) in assay [2]; 10% in [3]; 2.88% (active) in assay [4]; 7.28% (active) in assay [5]; -19% (active) in assay [6]. Further, the growth in assay [7] is 10.4%; in [8], 4.58% (active); in [9], 3.11% (active); in [10], 6.97% (active).
For `O=C(Cn1cc(-c2ccccc2)nn1)Nc1nc(-c2ccc(Cl)cc2)cs1`, the growth is 97.7% in assay [1]; 106% in assay [2]; 100% in assay [3]; 108% in [4]; 109% in assay [5]; 130% in assay [6]. The growth in assay [7] is 88.2%; in [8], 103%; in assay [9], 88.6%; in assay [10] it was 117%.
As for `CS(=O)(=O)Nc1cc(-c2ccc3ncc(C#N)c(Nc4cccc(Cl)c4F)c3c2)cnc1Cl`, the growth in assay [1] is 8.28% (active); in assay [2], 10.4%; in assay [3] it was -10.2% (active); in assay [4] it was -8.87% (active); in assay [5], 6.34% (active); in assay [6], -25% (active). Moreover, the growth in [7] is 1.54% (active); in assay [8], 4.61% (active); in assay [9], 4.98% (active); in assay [10], -74.5% (active).
Take `CCn1c2ccccc2c2cc(-n3nncc3-c3ccccc3)ccc21`: the growth was 7.25% (active) in [1]; 47.8% in assay [2]; 45.1% in [3]; 66% in assay [4]; 0.528% (active) in assay [5]; 57.8% in assay [6]. The growth in [7] is 4.55% (active); in assay [8], 24.5%; in [9] it was 31.6%; in [10], -10.9% (active).
For the compound `CC1=NC2=NN3C(=NN2C(c2ccccc2)=C1)N=NC(c1ccc(Br)cc1)=C3c1ccc(Br)cc1`, the growth in [1] was 105%; in assay [2] it was 102%; in assay [3], 101%; in assay [4], 102%; in [5] it was 112%; in assay [6], 110%. Moreover, the growth is 98.5% in assay [7], 109% in assay [8], 107% in assay [9] and 112% in assay [10].
For the compound `COc1ccc(NC2=C(Cl)C(=O)c3nc(C)ccc3C2=O)cc1OC`, the growth in assay [1] is 59%; in [2], 97.1%; in assay [3] it was 99%; in assay [4], 110%; in assay [5] it was 100%; in assay [6], 112%. The growth in assay [7] was 78.8%; in [8], 107%; in assay [9], 99%; in assay [10] it was 108%.
Turning to `Cc1ccc(-n2cc(/C=N/NC(=O)c3nc(N)n[nH]3)c(-c3ccc(S(C)(=O)=O)cc3)n2)cc1`, the growth was 96.6% in [1]; 102% in assay [2]; 104% in [3]; 98.6% in assay [4]; 103% in [5]; 94.2% in [6]. Further, the growth in assay [7] is 92.3%; in [8], 104%; in [9], 98.6%; in assay [10], 105%.
`CCN1CCN(Cc2cn(-c3ccc(S(N)(=O)=O)cc3)nn2)CC1`: the growth is 108% in [1]; 96.5% in assay [2]; 106% in [3]; 107% in assay [4]; 108% in [5]; 104% in [6]. Besides, the growth in [7] was 97.8%; in assay [8] it was 109%; in [9], 102%; in [10], 109%.
In the case of `NS(=O)(=O)c1ccc(Nc2nc(Nc3ccccc3)nc3nnc(SCC(=O)NC4CCCCC4)n23)cc1`, the growth in assay [1] is 109%; in assay [2], 100%; in [3], 104%; in assay [4], 103%; in [5], 106%; in assay [6], 105%. Besides, the growth was 92.1% in assay [7], 108% in assay [8], 103% in [9] and 110% in [10].
Regarding `N#Cc1cccc(CN2CCC3=C(C2)C(=O)N(Cc2ccc(Cl)cc2)C2=NCCN23)c1`, the growth in assay [1] is 30.8%; in [2], 35%; in assay [3], 50.8%; in assay [4], 31.8%; in assay [5], 15%; in [6], 29%. Further, the growth was 23.1% in [7], 27.2% in [8], 44.7% in assay [9] and -41% (active) in [10].
With `N=c1c2cc(-c3ccccc3)oc2ncn1/N=C/c1ccc(Cl)cc1`, the growth in assay [1] is 97.8%; in assay [2], 71%; in [3], 90.9%; in assay [4] it was 82.6%; in assay [5], 6.07% (active); in assay [6], 105%. Moreover, the growth in [7] was 91.6%; in assay [8], 41.7%; in assay [9], 85.5%; in assay [10] it was 89.2%.
On to `CS(=O)(=O)Nc1cc(-c2ccc3ncc(C#N)c(NCc4ccccc4O)c3c2)cnc1Cl`, for which the growth in assay [1] is -7.77% (active); in assay [2], 16.9%; in [3], 16.1%; in assay [4], 3.57% (active); in assay [5], 7.88% (active); in [6], -10.8% (active). Besides, the growth in assay [7] was 12.8%; in assay [8] it was 15.8%; in assay [9] it was 8.24% (active); in assay [10], 8.91% (active).
Take `N=c1c2cc(-c3ccccc3)oc2ncn1/N=C/c1ccc(Br)cc1`: the growth is 102% in assay [1]; 71.3% in [2]; 78.1% in assay [3]; 73.7% in assay [4]; 15.8% in [5]; 105% in [6]. Moreover, the growth in assay [7] was 91.8%; in assay [8], 44.2%; in assay [9] it was 59.2%; in [10], 98.9%.
